Test results published in PMC4336329 (PLoS ONE, 2015).
In all, about 310,000 compounds went through this assay and about 14,000 (4.5%) showed an effect of 50% or more. The effect is printed as a negative number. For the sample, strong results were picked, then their nearest neighbours and some compounds at random.

Each molecule was assayed against human ether-à-go-go-related gene (hERG) potassium channel (human, UniProt Q12809) (assay: primary screen, population patch clamp on CHO cells stably expressing hERG; higher = less effect of the substance).
Sequence of human ether-à-go-go-related gene (hERG) potassium channel (Q12809 whole entry, looked up): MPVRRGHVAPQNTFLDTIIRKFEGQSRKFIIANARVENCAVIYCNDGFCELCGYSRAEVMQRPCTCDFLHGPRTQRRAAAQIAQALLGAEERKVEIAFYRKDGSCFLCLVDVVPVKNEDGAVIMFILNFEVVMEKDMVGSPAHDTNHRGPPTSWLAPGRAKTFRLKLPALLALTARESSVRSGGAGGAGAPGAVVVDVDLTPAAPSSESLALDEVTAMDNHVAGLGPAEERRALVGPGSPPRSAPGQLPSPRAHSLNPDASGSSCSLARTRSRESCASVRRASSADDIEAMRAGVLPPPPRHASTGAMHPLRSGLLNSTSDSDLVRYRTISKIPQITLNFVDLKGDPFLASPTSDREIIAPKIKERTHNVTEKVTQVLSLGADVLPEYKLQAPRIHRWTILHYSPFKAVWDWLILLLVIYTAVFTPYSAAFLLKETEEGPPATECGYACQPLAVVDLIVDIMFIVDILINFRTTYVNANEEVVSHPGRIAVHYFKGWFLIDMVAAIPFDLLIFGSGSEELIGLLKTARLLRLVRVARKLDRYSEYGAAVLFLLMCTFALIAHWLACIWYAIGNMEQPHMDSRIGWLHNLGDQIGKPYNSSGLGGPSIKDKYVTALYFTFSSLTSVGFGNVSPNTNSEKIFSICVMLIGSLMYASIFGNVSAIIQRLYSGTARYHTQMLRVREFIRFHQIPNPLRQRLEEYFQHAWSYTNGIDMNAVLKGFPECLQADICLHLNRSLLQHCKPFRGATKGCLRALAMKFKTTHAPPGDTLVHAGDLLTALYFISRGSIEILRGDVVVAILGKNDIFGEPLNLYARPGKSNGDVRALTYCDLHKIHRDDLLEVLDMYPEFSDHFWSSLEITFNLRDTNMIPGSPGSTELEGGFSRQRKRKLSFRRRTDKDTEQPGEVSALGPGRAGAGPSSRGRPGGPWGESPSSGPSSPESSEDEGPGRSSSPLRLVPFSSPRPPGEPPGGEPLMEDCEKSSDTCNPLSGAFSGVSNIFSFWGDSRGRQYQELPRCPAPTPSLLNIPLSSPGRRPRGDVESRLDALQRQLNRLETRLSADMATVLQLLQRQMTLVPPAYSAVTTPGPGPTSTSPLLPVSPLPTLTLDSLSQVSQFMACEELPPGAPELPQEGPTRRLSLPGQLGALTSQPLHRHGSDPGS
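Also: peak tail current of the secondary pulse compared with the same well before compound.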

Structure (SMILES) | hERG current change (%, negative = inhibition) at 10uM
CC(=O)N/C(=C\c1ccc(C)o1)C(=O)NCc1ccccc1 | 21.8%
O=C(Cc1ccccc1)N1CCN(C(=O)c2ccc([N+](=O)[O-])cc2)CC1 | -51%
CC(=O)c1ccc(N2CCN(C(=O)CN3C(=O)NC4(CCCCC4)C3=O)CC2)c(F)c1 | 0.416%
O=C1NC(=O)C(CCc2ccncc2)(Cc2ccc(OCc3ccccc3)cc2)C(=O)N1 | 11.8%
CN1CCN(C(c2cccc(Cl)c2)c2ccccc2Cl)CC1.O=C(O)/C=C\C(=O)O (stereo not shown) | -73.1%
COc1ccc(CNC(=O)C2CCCN(S(=O)(=O)c3ccc4c(c3)CCCN4C(C)=O)C2)cc1 (stereo not shown) | 4.76%
CC(C)c1ccc(CNc2ccc3c(c2)ncn3C)cc1 | 9.16%
Cl.OC(COCCOc1ccc(Br)cc1)CN1CCCCC1 (stereo not shown) | -37.1%
O=C(CSc1ccccc1Cl)NC1CCCc2ccccc21 (stereo not shown) | -1.17%
N#Cc1cc(Nc2c(N)nc[nH]c2=O)c([N+](=O)[O-])cc1C#N | 8.95%
Cc1ccc(C(=O)NCCC(=O)Nc2ccccc2C)cc1 | 19.5%
Cc1nc2cc(NCc3ccc(Cl)cc3)ccc2n1C | -70.6%
CCCCCCNCc1cccc(Br)c1.Cl | -11.3%
CCN(Cc1ccncc1)C(=O)c1cc(COc2c(C)cccc2C)on1 | -75.3%
COc1cc(/C=N/NC(=O)C(NC(=O)c2ccccc2)c2n[nH]c(=O)c3ccccc23)ccc1OCC(N)=O (stereo not shown) | 5.88%
C/C(=N/OCc1ccc(Br)cc1)c1ccccn1 | 6.29%
O=C(COC(=O)/C=C/C(=O)OCC(=O)Nc1ccccc1F)Nc1ccccc1F | 12.9%
COc1ccc(C)cc1NC(=O)NC1CCN(Cc2ccccc2)CC1 | -31.4%
CC1(OC(=O)C2CCCC2)C(=O)C=C2C=C(c3ccsc3)N(Cc3ccc4c(c3)OCO4)C=C2C1=O (stereo not shown) | -79.6%
COc1ccc(C(C)(C)C)cc1NC(=O)C1C2C=CC(C2)C1C(=O)O (stereo not shown) | 12.5%

Structure (SMILES) | hERG current change (%, negative = inhibition) at 10uM
Cc1cccc(C(=O)N2CCC(c3nc4ccccc4s3)CC2)c1 | -33.7%
CC1CCCN(CC(=O)Nc2cccc([N+](=O)[O-])c2)C1 (stereo not shown) | -16.7%
CCOc1ccc(N(CC(=O)NCCSCc2ccc(C)cc2)S(C)(=O)=O)cc1 | 10.1%
O=C(CSc1nnc(COc2ccccc2)n1-c1ccccc1)c1ccccc1 | 11.2%
CCCCNC(=O)C1CC(c2ccc(C(F)(F)F)cc2)=NO1 (stereo not shown) | 3.73%
O=C(NCCCN1CCOCC1)c1ccc(CS(=O)(=O)c2c(Cl)cccc2Cl)o1 | 2.35%
Cc1ccc(C(C(=O)NC2CCCCC2)N(Cc2ccco2)C(=O)C2COc3ccccc3O2)o1 (stereo not shown) | -6.27%
COCCNCC(=O)Nc1ccc(OC(F)(F)F)cc1.Cl | -33.9%
COc1ccc(NC(=O)c2ccccn2)cc1OC | 3.32%
COC(=O)C1=C(c2ccc(OC(F)(F)F)cc2)C[C@@H]2CC[C@H]1N2C(=O)N1CCC(O)CC1 | -36.2%
O=S(=O)(c1ccccc1)N(CC(O)CN1CCOCC1)c1ccccc1 (stereo not shown) | 18.6%
Cc1ccc(CC(=O)NCCc2ccc(S(N)(=O)=O)cc2)cc1 | 5.87%
CN(C)C(=O)CSc1nc2ccccc2n1Cc1ccccc1 | -11.8%
CC(C)C[C@H]1CN=C(Nc2ccccc2)N1CCC1CCCC1 | -51.5%
Clc1cccc(N/N=C/c2ccncc2)c1 | -10.2%
COc1ccc(CNCC(O)(c2ccc(F)cc2)c2ccc(F)cc2)cc1OC | -62.1%
CCN1CCC(NC(=O)Nc2cc(Cl)ccc2OC)CC1 | -2.83%
COc1ccc(NC(=O)CN2CCN(S(=O)(=O)N3CCCCCC3)CC2)cc1 | -71.7%
Cc1ccc2sc(N(CCCN(C)C)C(=O)c3ccc(S(=O)(=O)N(C)C4CCCCC4)cc3)nc2c1C.Cl | -8.13%
O=C(c1ccccc1F)N1CCN(c2ccc([N+](=O)[O-])c(NCC3CCCO3)c2)CC1 (stereo not shown) | -80.8%

Structure (SMILES) | hERG current change (%, negative = inhibition) at 10uM
Cn1cc(C(=O)N2CCCCC2)c2ccccc21 | 4.66%
O=C(O)CCCCCNC(=O)CCn1cnc2ccccc2c1=O | 5.02%
Cl.c1ccc2c(c1)N1CCN=C1N2CCN1CCCCC1 | -15.3%
CCC(c1nnnn1CS(=O)(=O)c1ccc(C)cc1)N1CCN(c2nc3ccccc3s2)CC1 (stereo not shown) | -4.38%
CCOC(=O)/C=C1\SCC(=O)N1CC(=O)Nc1ccccc1OC(F)F | 18.8%
Cc1nc(SCC(=O)NC2CCS(=O)(=O)C2)c2c(C)c(C)sc2n1 (stereo not shown) | 6.15%
CC1C(=O)N2CCCc3cc(S(=O)(=O)N4CCN(c5ccc(F)cc5)CC4)cc1c32 (stereo not shown) | -50.3%
COc1ccc(CNCc2c(C(=O)N(C)C)nc3ccc(Cl)cn23)c(OC)c1 | -11.1%
Cc1ccc(NC(=O)C2Cc3ccccc3C(=O)O2)cc1 (stereo not shown) | 13%
COc1ccc(COCC(O)CN(Cc2ccccc2)C(C)C)cc1OC (stereo not shown) | 0.398%
CC(C)C[C@@H](CO)N1CCN(Cc2ccccc2)CCC1=O | 6.02%
CCNc1nc(SC(C)C(=O)Nc2ccccc2)nc(N(C)C)n1 (stereo not shown) | 11.8%
COc1ccc(NC(=O)CC2C(=O)N(c3ccc(OC)cc3)C(=O)N2C(C)C)cc1 (stereo not shown) | -5.34%
COc1ccc(Cn2cc(C(=O)c3ccccc3)c(=O)c3cc(OC)ccc32)cc1 | -31.3%
COc1ccc(NC(=O)CS(=O)CC(=O)Nc2ccc(OC)c(OC)c2)cc1 (stereo not shown) | 10.9%
Clc1ccccc1N1CCN(Cc2c[nH]c3ccccc23)CC1 | -35.6%
CCOC(=O)C1CCCN(C(=O)C2CCN(c3nnc(-n4cccc4)s3)CC2)C1 (stereo not shown) | -48.6%
O=C(OCC(=O)N1CCN(C(=O)c2ccco2)CC1)c1cc(-c2ccccc2)nc2ccccc12 | -60.3%
